This experiment concerns the target T1, Testis-specific serine/threonine-protein kinase 2 (Homo sapiens) (UniProt Q96PF2).
T1 sequence (whole entry): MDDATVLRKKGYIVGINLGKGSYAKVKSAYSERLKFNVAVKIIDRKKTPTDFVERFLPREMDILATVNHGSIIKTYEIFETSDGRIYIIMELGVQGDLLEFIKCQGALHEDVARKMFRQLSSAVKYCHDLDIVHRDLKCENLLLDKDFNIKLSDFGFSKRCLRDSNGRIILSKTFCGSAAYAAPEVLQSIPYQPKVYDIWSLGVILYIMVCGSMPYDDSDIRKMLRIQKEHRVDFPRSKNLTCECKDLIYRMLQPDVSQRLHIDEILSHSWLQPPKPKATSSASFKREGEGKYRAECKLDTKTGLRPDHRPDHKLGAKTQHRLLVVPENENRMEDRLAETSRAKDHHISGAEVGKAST
The following applies: at 1 µM.
Turning to `O=c1cc(N2CCOCC2)oc2c1ccc1ccccc12`, the residual activity worked out at 95%. Regarding `Cn1cc(/C=C2\C(=O)Nc3ccc(S(N)(=O)=O)cc32)c2ccccc21`, the residual activity stood at 72%. Turning to `CCOc1cc2ncnc(Nc3cccc(Br)c3)c2cc1OCC`, the residual activity is 82%.

On to `O=C1NC(=O)c2c1c1c3ccccc3[nH]c1n1cncc21`, for which the residual activity came out at 83%.

`CCN1/C(=C/C(C)=O)Sc2ccc(OC)cc21`: the residual activity is 77%. On to `O=C(Nc1cccc(Nc2nccc(Nc3cccc(C(F)(F)F)c3)n2)c1)C1CC1`, for which the residual activity stood at 86%. For the compound `Nc1ncnc2c1c(-c1ccc(Oc3ccccc3)cc1)cn2C1CCCC1`, the residual activity is 86%. As for `NC(=O)c1ccc2[nH]c(-c3ccc(Oc4ccc(Cl)cc4)cc3)nc2c1`, the residual activity came out at 98%. Next, `Cc1cc2ncc(-c3ccccc3)nc2cc1C`: 91%. As for `O=C(Nc1cccc(Nc2cc(Nc3cccc(C(F)(F)F)c3)ncn2)c1)C1CC1`, the residual activity turned out to be 91%.

As for `Nc1nc(Nc2ccc(S(N)(=O)=O)cc2)nn1C(=O)c1c(F)cccc1F`, the residual activity stood at 103%.

For `Cc1nc(-c2ccccc2)c(-c2ccncc2)o1`, the residual activity was found to be 97%. With `COc1ccc(CNc2nc(N(CCO)CCO)nc3c2ncn3C(C)C)cc1`, the residual activity came to 98%. Turning to `CO[C@@H]1[C@H](N(C)C(=O)c2ccccc2)C[C@H]2O[C@]1(C)n1c3ccccc3c3c4c(c5c6ccccc6n2c5c31)C(=O)NC4`, the residual activity is 51%. On to `CNc1cc2c(Nc3cccc(Br)c3)ncnc2cn1`, for which the residual activity was 104%. With `NC(=O)Nc1sc(-c2ccc(F)cc2)cc1C(N)=O`, the residual activity came out at 88%. Regarding `O=C(c1cc2cc(O)ccc2[nH]1)c1cc2cc(O)ccc2[nH]1`, the residual activity is 77%. Then `O=C1C(Cl)=C(N2C(=O)CCC2=O)C(=O)c2ccccc21`, with 84%. For `Nc1n[nH]c2nnc(-c3c(-c4ccccc4)nn4ccccc34)cc12`, the residual activity was 104%. As to `COc1cc2ncnc(Nc3ccc(Oc4ccccc4)cc3)c2cc1OC`, the residual activity was found to be 97%.

`Nc1ncnc2c1cnn2-c1ccccc1`: the residual activity stood at 93%. Consider `O=C1NC(=O)C(c2cn(CCCO)c3ncccc23)=C1c1cnccn1`, for which the residual activity is 59%. On to `Nc1n[nH]c2nc3ccccc3nc12`, for which the residual activity was 95%.

On to `Oc1c2ccccc2c2c3c(cccc13)N=N2`, for which the residual activity is 92%.

As to `CC(C)n1cnc2c(NCc3ccccc3)nc(NCCCO)nc21`, the residual activity came out at 86%. `Cn1cnc2cc3c(Nc4cccc(Br)c4)ncnc3cc21`: the residual activity turned out to be 100%.

Turning to `CC(=O)O/N=C1\C(=C2\C(=O)Nc3cc(Br)ccc32)Nc2ccccc21`, the residual activity is 79%.

As to `COc1ccc2c(c1)c(C1=C(c3c[nH]c4ccccc34)C(=O)NC1=O)cn2CCCN(C)C`, the residual activity was 81%. With `c1ccc(-c2n[nH]c3c2oc2ccccc23)cc1`, the residual activity was found to be 96%. Consider `CCN(CC)C(=O)c1ccc(Nc2nc(OCC3CCCCC3)c3nc[nH]c3n2)cc1`, for which the residual activity turned out to be 62%. Take `Cc1cccc(-c2[nH]c(C(C)(C)C)nc2-c2ccc3c(c2)OCO3)n1`: the residual activity was determined as 93%.

Regarding `COc1ccc(S(=O)(=O)N(CCO)c2ccccc2CN(C)C/C=C/c2ccc(Cl)cc2)cc1`, the residual activity was found to be 101%.

Turning to `CC#CC(=O)Nc1cc2c(Nc3ccc(F)c(Cl)c3)ncnc2cn1`, the residual activity is 87%.

Take `COc1cccc(-c2cc(=O)c3ccccc3o2)c1N`: the residual activity was determined as 89%. `O=C1Cc2c([nH]c3ccc(Br)cc23)-c2ccccc2N1`: the residual activity turned out to be 96%.

Take `O=C1Nc2ccc(Cl)cc2/C1=C/c1cc(Cl)c(O)c(Cl)c1`: the residual activity was determined as 76%.

Regarding `O=C1NC(=O)/C(=C/c2ccc3c(c2)OC(F)(F)O3)S1`, the residual activity stood at 93%. On to `N#C/C(=C1/Nc2ccccc2S1)c1ccnc(NCCc2cccnc2)n1`, for which the residual activity was 82%. On to `CC[n+]1c(/C=C/N(C)c2ccccc2)n(-c2ccccc2)c2ccc(-c3nc4ccccc4s3)cc21`, for which the residual activity is 104%. With `CSc1nc(-c2ccc(F)cc2)c(-c2ccnc(NC(C)c3ccccc3)c2)[nH]1` (stereo not given), the residual activity worked out at 98%.

One may read the residual activity as the signal under treatment as a percentage of the control signal.

The record behind these values is ChEMBL document CHEMBL2218924, “A broad activity screen in support of a chemogenomic map for kinase signalling research and drug discovery” (Biochem J, 2013).
